The structures appear in SMILES notation. About 220 (0.16%) of roughly 140,000 compounds were called active. The sample holds actives, similar compounds and a random draw of the others, so the mix is not that of the screen. A number with no mark means an inactive call. Cut-off read from the data, not from the text of the source: active = inhibition above about 50%; inactive = the rest.

Usually inhibition stands for the relative decrease from the control value, in per cent.

For this experiment, the system named is YopH tyrosine phosphatase [Yersinia enterocolitica]. The experiment in a line: YopH tyrosine phosphatase inhibitors, primary screen, biochemical, fluorescence Ex485/Em525 (AID 898). The conditions noted are these: hits give high values, concentration not given here.
As for `COc1ccc(-n2c(C)cc(C(=O)CN3C(=O)NC4(CCc5ccccc54)C3=O)c2C)cc1` (stereo not drawn), the inhibition was -19.6%.

Regarding `CC(=O)Nc1ccc(S(=O)(=O)N2CCN(c3ccc([N+](=O)[O-])c(NCCN4CCOCC4)c3)CC2)cc1`, the inhibition was -27.6%.

As to `Cc1ccccc1-n1nc(C)c2c1N=C1C(Cl)=CC(Cl)=CN1C2c1ccc(C(=O)O)cc1` (stereo not drawn), the inhibition was -22.9%. Then `CC1=CC(=C(C#N)c2nc3ccccc3s2)C=C(C)N1c1ccc(F)cc1F`, with 79.4% (active); and `O=C(O)CCS(=O)(=O)c1ccc(-c2ccccc2)cc1`, with -26.8%; and `CCCN1CNC(=S)N(CCc2ccccc2)C1`, with -20.8%.

Consider `COc1ccc(Br)cc1CN(C)CC(=O)Nc1cc(Cl)cc(Cl)c1`, for which the inhibition is -5.01%. Regarding `COc1cc(OC)cc(C(=O)N[C@H](C(=O)OCC(=O)NC(C)c2ccccc2)C(C)C)c1` (stereo partly drawn), the inhibition was -27.4%. For `Cc1ccc(C(=O)N(CN2CCCC2=O)c2ccc(F)cc2)cc1`, the inhibition is -41.7%.

As for `O=C(OCC1O[C@@H](OC(=O)c2cc(O)c(O)c(O)c2)[C@@H](OC(=O)c2cc(O)c(O)c(O)c2)[C@@H](OC(=O)c2cc(O)c(O)c(O)c2)[C@@H]1OC(=O)c1cc(O)c(O)c(O)c1)c1cc(O)c(O)c(O)c1` (stereo partly drawn), the inhibition is 71.9% (active). Take `Cc1ccc(S(=O)(=O)N(NC2=NS(=O)(=O)c3ccccc32)C(=O)c2ccccc2)cc1`: the inhibition was -28.4%.

As for `N#Cc1c(-c2ccc(F)cc2)cc(C2CC2)nc1SCC(=O)c1cccs1`, the inhibition is -21.7%. Then `O=C1NC(c2ccc(-c3ccccc3[N+](=O)[O-])o2)C(C(=O)c2ccc(Cl)cc2)C(O)(C(F)(F)F)N1` (stereo not drawn), with -11.1%; and `Clc1ccc(C2=CSC3=Nc4cccc5cccc(c45)N23)cc1`, with 76.1% (active); and `COC(=O)C1=NNC2(c3ccc(C)cc3)C(=O)N(c3cccc(C)c3C)C(=O)C12` (stereo not drawn), with -28.4%. For `Cc1ccc(NC(=O)CCC(=O)N/N=C/c2ccco2)c(C)c1` the value was -19.1%; for `O=S(=O)(ON(c1ccccc1)S(=O)(=O)c1ccccc1)c1ccccc1`, -36.9%. For `O=C(/C=C/NCc1ccc(F)cc1)c1ccccc1` the value was -30.4%; for `CC(C)c1nccn1S(=O)(=O)c1cc([N+](=O)[O-])ccc1Cl`, -25.1%; for `O=C(CSc1nnc(SCc2ccc(Cl)cc2)s1)N/N=C/c1ccccc1Cl`, -26.2%. For the compound `O=c1[nH]c(CN2CCN(S(=O)(=O)c3ccc4c(c3)OCCO4)CC2)nc2sc3c(c12)CCCC3`, the inhibition is -8.83%.

Consider `CC(=O)c1ccc(N2CCN(C(=O)c3ccc4nc[nH]c4c3)CC2)cc1`, for which the inhibition is -23.5%. `COC(=O)Cc1ccc(NC(=S)NCc2ccccc2)cc1`: the inhibition is -21.4%.

For `O=C(NCCOc1ccccc1Cl)C(=O)Nc1ccccc1`, the inhibition was -35.1%. For `CCOc1ncccc1C(=O)N(CC)CC(=O)Nc1ccc(NC(C)=O)cc1` the value was -14.7%; for `CCN(CC(=O)NC1CCS(=O)(=O)C1)S(=O)(=O)c1ccccc1` (stereo not drawn), -27.4%; for `CCS(=O)(=O)Nc1cccc(-c2cc(-c3ccccc3)c3cc(C)ccc3n2)c1`, -8.31%. Then `COc1ccccc1N1N=C(c2cccs2)CC1c1ccccc1` (stereo not drawn), with -12.8%; and `Cc1cccc(N2C(=O)SC(SC(=Nc3ccccc3)Nc3ccccc3)C2=O)c1` (stereo not drawn), with -18.8%.

With `O=C(NNC(=O)c1cc2c(s1)CCCC2)c1ccccc1`, the inhibition is -2.47%. For `COc1ccc(N2C(=O)C(CC(=O)Nc3ccc(F)cc3)N(CCc3cccs3)C2=O)cc1` (stereo not drawn) the value was -4.8%. For `CCc1ccc(C(=O)OCC(=O)Nc2cccc(S(=O)(=O)NC3=NCCCCC3)c2)cc1` the value was -20.5%. For `CCOC(=O)/C=C/C(=O)OCC(=O)NC(c1ccccc1)c1ccccc1` the value was -29%; for `CSc1c(SCc2ccccc2)cnn(Cc2ccccc2)c1=O`, -31.9%. As for `CC(C)C(=O)Nc1ccc(C(=O)NNC(=O)c2cccs2)cc1`, the inhibition was -18.7%.

For `Cc1nonc1C(=O)N/N=C/c1ccc(O)cc1`, the inhibition is -21.7%. For `COc1ccc(CNC(=O)CCCn2nc(C)c([N+](=O)[O-])c2C)cc1` the value was -22.1%. As to `Cc1ccc(OCc2nnc(SC3CCc4ccccc4C3=O)n2C)cc1` (stereo not drawn), the inhibition is -10.2%.

On to `COCCCN(C(=S)Nc1c(C)cc(C)cc1C)C(C)c1ccncc1` (stereo not drawn), for which the inhibition is -22.6%.

As for `COc1cccc(NC(=S)NCc2ccco2)c1`, the inhibition was -28.3%. For the compound `CCOC(=O)c1cccnc1NC(=O)c1ccncc1`, the inhibition is -10.3%. For `N#Cc1ccc(C(=O)Nc2nc(-c3cccs3)c(C(=O)C(F)(F)F)s2)cc1`, the inhibition is -10.1%. For `CCOc1ccccc1N1CCN(C(=S)Nc2ccc(S(N)(=O)=O)cc2)CC1`, the inhibition was -2.91%. As to `C=CCNCCCCOc1ccccc1`, the inhibition is -29.1%. As to `CC(C)(C)c1ccc(NC(=O)COC(=O)CCc2nc3ccccc3c(=O)[nH]2)cc1`, the inhibition was -15.2%. In the case of `COc1ccc(-c2nnc(SCC(=O)c3cccs3)o2)c(OC)c1`, the inhibition is 90.3% (active). As for `COc1cccc2c1CCC(NC(C)=O)C2=O` (stereo not drawn), the inhibition is -4.91%.

For `Cc1ccc(N(C(=O)c2ccc(CN3CCOCC3)o2)C(C(=O)NCCC(C)C)c2cccs2)c(C)c1` (stereo not drawn), the inhibition is -6.18%. For `Cc1ccc2c(CC(=O)NCc3cccs3)coc2c1` the value was -29.9%; for `O=C(/C(=C/c1cccc(Cl)c1)c1nc2ccccc2[nH]1)c1ccccc1`, -25%; for `Cc1c(NC(=S)Nc2ccccc2)c(=O)n(-c2ccccc2)n1C`, -29.6%.

Regarding `COc1cc(C(=S)NC2CCCCC2)ccc1O`, the inhibition was -30.2%.

`Cc1cccc(CSc2ccc(-c3cccs3)nn2)c1`: the inhibition is -8.04%. Then `Cc1cc(N2CCOCC2)nc(-c2ccc(Br)cc2)n1`, with 5.67%; and `COc1ccc(/C=C/C(=O)NC(=S)NN2CCCCC2c2cccnc2)cc1` (stereo not drawn), with -20.6%; and `CCn1c(C(C)NC(=O)c2ccc(C)cc2)n[nH]c1=S` (stereo not drawn), with -41.3%. Regarding `CCCCNC(=O)C1CCC(CNS(=O)(=O)c2ccc(NC(C)=O)cc2)CC1` (stereo not drawn), the inhibition is -25.8%. Then `O=C(c1cccs1)n1nc(NCc2ccccc2)nc1NCc1ccccc1`, with -28.9%; and `COc1ccc(OCC(=O)Nc2cc(C)c(Cl)cc2OC)c([N+](=O)[O-])c1`, with -16.9%. Then `Cc1cccc(OCCNC(=S)NC(=O)c2cccnc2)c1`, with -28.5%; and `C=CCNC(=O)/C=C/c1ccc(C(C)C)cc1`, with -23.5%. For `Cc1ccccc1C(OCCN(C)C)C1CCCCC1` (stereo not drawn) the value was -18.4%. For `COc1cccc(-n2c(SCC(=O)c3c[nH]c4ccccc34)nc3ccccc3c2=O)c1`, the inhibition is -22.8%. Then `CC(C)Nc1nnc(SCC(=O)c2c[nH]c3ccccc23)s1`, with -37.7%.

As for `COC(=O)c1ccccc1NS(=O)(=O)c1ccc2[nH]c(=O)[nH]c2c1`, the inhibition is -13.2%. Then `Cc1ccccc1/[N+]([O-])=C/c1ccncc1`, with 77.8% (active); and `Cc1cc([N+](=O)[O-])nn1CC(=O)Nc1ccc(Cc2ccncc2)cc1`, with -27.8%; and `CCOc1ncccc1C(=O)N(C)CC(=O)Nc1ccc(F)cc1`, with -16.5%.

For `CN(CC(=O)NCCc1ccccc1)S(=O)(=O)c1cnc[nH]1`, the inhibition is -21%. For `Cc1cc(SCC(=O)NCCN2C(=O)CSC2=O)nc2ccccc12` the value was -4.76%; for `Cc1ccc(C(=O)COC(=O)CCCC(=O)NC2CCCCC2)cc1[N+](=O)[O-]`, -26.3%; for `CCOC(=O)C1=C(c2ccc(OC)cc2)C(=O)c2ccccc2C1=O`, 16.7%. For `C=CCNC(=S)NNC(=O)COc1c(Cl)cc(Cl)cc1Cl` the value was -25.1%. Then `CCC(C)(C(=O)Nc1ccccc1C)N(C(=O)CNC(C)=O)c1ccc(C)cc1` (stereo not drawn), with -34.2%. On to `Brc1ccc(C2CC(c3ccccc3)=Nc3ccccc3N2)cc1` (stereo not drawn), for which the inhibition was -11.5%. For `Cc1cc(C)cc(C(=O)NC(=S)Nc2ccc3[nH]c(=O)[nH]c3c2)c1` the value was -11.9%; for `CCc1ccc(NC(=O)C(C)OC(=O)/C=C/c2cccc([N+](=O)[O-])c2)cc1` (stereo not drawn), -14.1%. In the case of `CCCNC(=O)OC[C@H]1O[C@H](CCO/N=C/[C@@H](NS(=O)(=O)c2ccc(C)cc2)[C@H](C)/C=C/CC(=O)OC)C=C[C@@H]1Oc1ccc(OC)cc1`, the inhibition was -21.3%. Turning to `N#C/C(=C(/O)Cc1cccc2ccccc12)c1nc2ccccc2s1`, the inhibition is -11%. For `C=CCn1c(SCC(N)=O)nnc1-c1cc2c(s1)CCC(CC)C2` (stereo not drawn) the value was -11%; for `C/C(=N\NC(=O)c1ccc(CSc2nc(C)cc(C)n2)cc1)C1CCCCC1`, -27.2%.

In the case of `O=c1cc(-c2ccccc2)[nH]c2cc(F)ccc12`, the inhibition was -25.5%. Then `CCOc1cccc2c1OC1(CCCCC1)N1N=C(c3cccnc3)CC21` (stereo not drawn), with -19.2%. With `Cc1ccc(NC(=O)Cn2cccc2C2=NC(c3ccccc3)CO2)c(C)c1` (stereo not drawn), the inhibition is -4.93%.

As to `COc1ccc(C)cc1NC(=O)C(OC(=O)c1cccc(S(=O)(=O)N(C)c2ccccc2)c1)c1ccccc1` (stereo not drawn), the inhibition is -35.9%. For `COc1cc(/C=N/NC(=O)c2ccccc2)ccc1OS(=O)(=O)c1ccccc1` the value was -12.8%.

Take `CN(C)c1ccnc2sc(C(=O)c3ccccc3)c(N)c12`: the inhibition is 9.26%. Turning to `CCNC(=S)N1CCC(c2nc3cc(C)c(C)cc3[nH]2)CC1`, the inhibition is -17.7%.

For the origin of these results see PubChem BioAssay AID898 (University of Pittsburgh Molecular Library Screening Center, 2007).
